Screens (PubChem BioAssay)
An excerpt weighted towards active compounds, which were near 3.1% of everything screened.
LGR2 inh: inhibitors of bursicon-induced LGR2 CRE-luciferase signal, primary screen, cell-based, HEK293, CRE-luciferase reporter, bursicon stimulation; 380,000 tested, 0.35% active; inhibition, % at 9.99 µM; bursicon-stimulated, 4 h; Drosophila bursicon receptor LGR2 (rickets);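 active = drop in luminescence signal, shown as inhibition above about 50% in the replicate tests, limit read from the data, passing the limit was not always enough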;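 also: agonist challenge used bursicon conditioned medium at about half maximal strength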
LMP1 NFkB inh: EBV LMP1-driven NF-kappaB luciferase reporter inhibitors, primary screen, cell-based, luminescence, single point | LMP1-induced NF-kappaB luciferase reporter cells | inhibition, % at 12.5 µM | 350,000 tested, 0.69% active; in the data active = inhibition above about 41%
PAX8 inh HTS: inhibitors of PAX8-driven TPO luciferase reporter, primary screen, RMG-I cells, single concentration | SteadyGlo, 24 h | inhibition, % at 12.6 µM | 360,000 tested, 1.2% active | AID 652154, 2013;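 active = mean replicate inhibition at least 60% with every replicate also reaching 60%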;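 also: luciferase light reporting Pax8 driven TPO promoter activity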
TROY signal inh: inhibitors of TROY-driven NF-kB signaling, primary screen, Q293 LMP1-TROYcd cells, NF-kB luciferase, uHTS; Q293 LMP1-TROYcd NF-kB luciferase reporter, 4 h; inhibition, % at 10 µM; 360,000 tested, 0.98% active; AID 1347056, 2019;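 active = compounds whose plate-normalised and pattern-corrected inhibition of the luciferase reporter signal at the single screening dose is 50% or more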
TWEAK Fn14 block: inhibitors of TWEAK-Fn14 signaling, primary screen, luciferase reporter cells, uHTS; AID 1159606, 2016; inhibition, % at 10 µM; TWEAK-stimulated Fn14 reporter cells, luciferase luminescence, 8 h; 360,000 tested, 2% active; in the data active = inhibition above about 50%
EWS-Fli inh: EWS/Fli-driven NR0B1 reporter inhibitors, primary screen, A673 cells, NR0B1 luciferase, luminescence, MLPCN library. AID 651661, 2012. viability-normalised. 350,000 tested, 0.67% active. inhibition, % at 12.6 µM;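 active = mean inhibition of at least 50% after viability correction, with every replicate also passing that limit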;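 also: firefly luciferase signal divided by Alamar Blue viability fluorescence both relative to DMSO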
Hits are given with their value; – = inactive; · = no result shown.

SMILES	LGR2 inh	LMP1 NFkB inh	PAX8 inh HTS	TROY signal inh	TWEAK Fn14 block	EWS-Fli inh
COc1ccc(CN2CCOCC2)cc1Br	·	–	·	–	–	–
C[C@@H]1CCCCO[C@@H](CN(C)Cc2ccc(C(F)(F)F)cc2)[C@H](C)CN([C@H](C)CO)C(=O)c2cc(NC(=O)Nc3ccc4c(c3)OCO4)ccc2O1	–	·	71	·	·	–
Cc1ccc(-n2c(C)cc(C(=O)COC(=O)c3ccc[nH]c3=O)c2C)cc1C	–	–	–	–	–	–
O=C(Nc1ccc(OCC(=O)N2CCOCC2)cc1)c1ccccc1Cl	–	51	–	–	–	–
CC(C)(CC(=O)N1CCN(c2ccc(Cl)cc2)CC1)CC1=NS(=O)(=O)c2ccccc2N1	·	–	–	–	54	·
CCCCCCc1cc2cc(S(=O)(=O)c3ccc(F)cc3)c(=O)oc2cc1O	–	–	–	51	–	–
O=C(Nc1ccc(Br)cc1)c1cccc(S(=O)(=O)Nc2cnc3ccccc3c2)c1	–	–	–	–	50.9	·
O=C(Nc1ccncc1)C1COc2ccccc2O1 (stereo not drawn)	·	–	·	–	–	·
O=C(Nc1ccc(Cl)c(Cl)c1)Nc1ccc(N2CCCC2)c(S(=O)(=O)Nc2ccccc2Cl)c1	–	–	–	–	68.3	·
C[C@@H]1CN([C@@H](C)CO)C(=O)c2cc(C3=CCCCC3)cnc2O[C@@H]1CN(C)Cc1cccnc1	–	·	–	·	·	–
N#CC(C#N)=NNc1ccc2cn[nH]c2c1	81.5	·	–	62.1	91.9	–
O=C1OCCC1Sc1nnc(-c2ccc(Cl)cc2Cl)o1 (stereo not drawn)	74	50	–	52	83	–
O=C(Nc1ncc(Br)s1)C(Cc1ccccc1)n1cccc1 (stereo not drawn)	–	91	–	–	–	–
C[C@@H]1CCCCO[C@@H](CN(C)S(=O)(=O)c2cccs2)[C@@H](C)CN([C@H](C)CO)C(=O)c2cc(NC(=O)Nc3ccc(C(F)(F)F)cc3)ccc2O1	–	·	–	·	·	–
COc1cccc(/C=C(/C(=O)OCC(N)=O)c2ccccc2)c1	–	–	–	–	–	–
C[n+]1cc2c3c(ccc2c2ccc4cc5c(cc4c21)OCO5)OCO3	100.5	·	108.5	·	·	59.0
Cc1cc(C(=O)COC(=O)c2ccc3c(c2)OCO3)c(C)n1Cc1cccs1	·	–	·	–	–	·
COc1cc(CN2CCC(Cc3ccccc3)CC2)c([N+](=O)[O-])cc1OC	–	–	–	–	79.9	–
C[C@H](CO)N1C[C@H](C)[C@@H](CN(C)Cc2ccc(Cl)c(Cl)c2)OCCCC[C@H](C)Oc2ccc(NC(=O)Nc3ccc(C(F)(F)F)cc3)cc2C1=O	–	·	84	·	·	–
CS(=O)(=O)Nc1ccc2c(c1)[C@@H]1C[C@@H](CC(=O)NCc3ccccc3F)O[C@H](CO)[C@@H]1O2	–	·	·	·	·	–
c1ccc(-n2ncc3c(N4CCCCC4)ncnc32)cc1	61	41	–	71	95	75
O=C(c1ccccc1F)N1CCN(c2cccc(C(F)(F)F)c2)CC1	·	–	·	–	–	·
Cc1cccc(S(=O)(=O)N2C[C@@H](O)COC[C@@H]3O[C@@H](CC(=O)Nc4ccc(-c5ccccc5)cc4)CC[C@H]32)c1	–	·	84.0	·	·	–
C[C@@H]1CN([C@H](C)CO)C(=O)c2cc(NC(=O)C3CCCCC3)ccc2O[C@H]1CN(C)S(=O)(=O)c1ccccc1	–	·	–	·	·	–
COc1ccc2oc(C)c(C(N)=O)c2c1	·	–	·	–	–	·
SMILES	LGR2 inh	LMP1 NFkB inh	PAX8 inh HTS	TROY signal inh	TWEAK Fn14 block	EWS-Fli inh
c1csc(CNc2ccn3nc(-c4ccc(OCCN5CCOCC5)cc4)cc3n2)c1	–	·	–	–	–	–
CCc1ccc(CN(C)C(=O)CCc2nc3ccccc3n(-c3ccc(OC)cc3)c2=O)cc1	–	–	–	54	52	–
COc1cccc(-c2cn(CC[C@@H]3CC[C@H](NC(=O)CC4CC4)[C@@H](CO)O3)nn2)c1	–	·	–	·	·	–
COP(C)(=O)c1c(C)nn(-c2ccccc2)c1C (stereo not drawn)	·	–	·	·	69	·
COc1ccc(/C=C/C(=O)c2ccc(O)cc2)cc1COc1ccc(F)cc1	–	–	·	–	55	–
O=S(=O)(c1ccccc1)N1CCN(Cc2cccc(OCCO)c2)CC1	·	·	–	·	·	–
CN1CCN(C(=O)C[C@H]2C=C[C@@H](NS(=O)(=O)c3cccc(F)c3)[C@@H](CO)O2)CC1	–	·	–	·	·	–
COC1=CC(=O)C(O)=C(CCCCCCC/C=C/CCCCCCCC2=C(O)C(=O)C=C(OC)C2=O)C1=O	·	–	·	61.5	85.0	·
